Results filed as inconclusive are left out. Calls of active or inactive are those of the source. Calls follow the shape of the dose curve; as a rule, active = well fitted cell-killing curve with a large enough effect; inconclusive = small, poorly fitted or top-dose-only effect, or effect the other way; inactive = no such curve, though single readings can be large or run the other way.
Each compound was assayed on CAOV3 (assay: Confirmatory qHTS for gynecologic anti-cancer compounds from libraries of approved drugs and bioactive compounds). Conditions: gynecologic cancer cell panel viability, ATPlite luminescence, 48 h; series mostly up to 57.6 µM; activity change, negative = viability loss: at the top concentration.
Text: National Center for Advancing Translational Sciences [NCATS] Assay Overview: Chemotherapeutic drug responses vary from cancer to cancer and from patient to patient. These variations could be caused by a number of factors including patient genomic background, tumor mutations, tumor heterogeneity, and aspects of drug treatment. Chemotherapeutic drug resistance is also a common issue and can lead to ineffective treatment and patient death. Here we have profiled the cell killing effects of thousands of compounds to characterize the responses in three gynecological cancers, identify cancer-selective compounds, and understand the diversity of responses to these compounds from pan-cancer suppressors to single cell line selective compounds. In this assay, we screened a 7,914 compound drug library that included approved drug and bioactive compounds in six ovarian, three cervical, and two placental cancer cell lines using the ATPlite assay for cell viability. ATPlite is a luminescence based assay reliant on the conversion of a luciferase substrate to light in the presence of ATP. As a cytotoxic compound will suppress growth and decrease the number of cells, the concentration of ATP will decrease, and less light signal will be detected in the well. Hits were selected from the primary screen for follow-up confirmation. For the confirmation screens, the ovarian cancer cell lines included CAOV-3, SK-OV-3, SW 626, ES-2, PA-1, and TOV-21G. The cervical cancer cell lines included HeLa, Ca Ski, and C-33 A. The placental cancer cell lines included JEG-3 and JAR. HEK 293T cells were used as the control cell line to determine the selectivity index. The ATPlite assay was used to determine the IC50 values.
Assay Protocol Summary: 1,000 cells in 4 uL of media were dispensed into white, solid bottom 1536-well plates using a Multidrop Combi (Thermo Scientific). The Assay plates were incubated for 16 hours at 37 C with 5% CO2 in assay plates, followed by the addition of 23 nL of DMSO or drug dissolved in DMSO. . Each compound was assayed in 11 concentrations (1:3 dilution) from 57.5 uM to 0.977 nM, using the automated Wako 1536 Pin Tool workstation and incubated at 37 C with 5% CO2 48 hours. 4 uL of ATPlite, the ATP monitoring reagent, was then added to the each well of the assay plates using the Multidrop Combi reagent dispenser followed by incubation for 15 minutes at room temperature. The resulting luminescence was measured using the ViewLux plate reader.
`C[C@]12CC[C@H]3[C@@H](CCC4=CC(=O)CC[C@@H]43)[C@@H]1CC[C@@H]2OC(=O)CCc1ccccc1` was tested, and the “activity change, negative = viability loss” value was -0.126% (inactive). In the case of `O=C(O)Cc1ccccc1`, the “activity change, negative = viability loss” value is reported as 5.87% (inactive). In the case of `C[C@H]1CCC/C=C/C2C[C@H](O)C[C@H]2[C@H](O)/C=C/C(=O)O1` (some centres undefined), the Potency is reported as 306 nM (active). `CCOc1ccccc1-n1c(C(C)N2CCN(C(=O)COc3ccc(Cl)cc3)CC2)nc2ccccc2c1=O` (centres undefined) was tested, and the “activity change, negative = viability loss” value was 11.5% (inactive). `CCNC(=O)C[C@@H]1N=C(c2ccc(Cl)cc2)c2cc(OC)ccc2-n2c(C)nnc21` was tested, and the Potency was 1220 nM (active). With `CCN1CCN(C(=O)Cc2ccc(Nc3ncc(F)c(Nc4ccc(C(=O)Nc5ccccc5Cl)cc4)n3)cc2)CC1` the “activity change, negative = viability loss” value was 1.61% (inactive). For `C=C(C)[C@H]1Cc2c(ccc3c2O[C@@H]2COc4cc(OC)c(OC)cc4[C@@H]2C3=O)O1`, the “activity change, negative = viability loss” value was 14% (inactive). For `CCC(=O)O[C@H]1CC[C@H]2[C@@H]3CCC4=CC(=O)CC[C@]4(C)[C@H]3CC[C@]12C`, the “activity change, negative = viability loss” value was -7.4% (inactive). With `C/C=C(/C)C(=O)O[C@H]1C(C)=C2[C@H]([C@@H]1OC(=O)CCCCCCC)[C@@](C)(OC(C)=O)C[C@H](OC(=O)CCC)[C@@]1(O)[C@H]2OC(=O)[C@@]1(C)O` the Potency was 9680 nM (active).

Source: PubChem BioAssay AID1345085 (National Center for Advancing Translational Sciences (NCATS), 2018)
% is scaled to controls: 0 for no effect and ±100 for the full control effect; potency is read from the fitted curve at half-maximal effect.
Also: nearly all actives have a fitted effect of over 55% in size.
